Molecules are shown by their SMILES. Activity calls are given as the source filed them. Unless noted, how the calls were made is not given here.

A short description of assay [1]: HepG2 liver cancer cell viability effects, profiling panel, resazurin fluorescence, 24 h, PK04 Diversity Set (AID 1172). Conditions: higher = more signal. (In general: Resazurin is reduced to fluorescent resorufin, in cell work by metabolically active cells.)
Assay [2] is described as follows: basal S. cerevisiae growth modulation, no modifier, primary screen, OD600, strain BY4716, 24 h, basal condition (AID 1173). Conditions: OD600, 24 h, higher = more signal, called active from +8 up or from −8 down.
The nature of assay [3]: MM1S myeloma cell viability, profiling panel, resazurin fluorescence, basal, 24 h, PK04 Diversity Set (AID 1174).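 Further: MM1S multiple myeloma cell line.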 Conditions: higher = more signal, called active from +8 up or from −8 down.
The target in assay [4] is Dihydroorotate dehydrogenase (quinone), mitochondrial (Plasmodium falciparum (isolate 3D7)) (UniProt Q08210). As to the kind of experiment: PfDHODH enzyme inhibitors, primary screen, biochemical, C-terminal His tag, absorbance 600 nm (AID 1175).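 Further: recombinant parasite enzyme with a five histidine tag at its C terminus.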 The conditions noted are these: DCIP absorbance 600 nm, higher = more signal, called active from +8 up or from −8 down.
Dihydroorotate dehydrogenase (quinone), mitochondrial (Plasmodium falciparum (isolate 3D7)), sequence (Q08210 whole entry, looked up): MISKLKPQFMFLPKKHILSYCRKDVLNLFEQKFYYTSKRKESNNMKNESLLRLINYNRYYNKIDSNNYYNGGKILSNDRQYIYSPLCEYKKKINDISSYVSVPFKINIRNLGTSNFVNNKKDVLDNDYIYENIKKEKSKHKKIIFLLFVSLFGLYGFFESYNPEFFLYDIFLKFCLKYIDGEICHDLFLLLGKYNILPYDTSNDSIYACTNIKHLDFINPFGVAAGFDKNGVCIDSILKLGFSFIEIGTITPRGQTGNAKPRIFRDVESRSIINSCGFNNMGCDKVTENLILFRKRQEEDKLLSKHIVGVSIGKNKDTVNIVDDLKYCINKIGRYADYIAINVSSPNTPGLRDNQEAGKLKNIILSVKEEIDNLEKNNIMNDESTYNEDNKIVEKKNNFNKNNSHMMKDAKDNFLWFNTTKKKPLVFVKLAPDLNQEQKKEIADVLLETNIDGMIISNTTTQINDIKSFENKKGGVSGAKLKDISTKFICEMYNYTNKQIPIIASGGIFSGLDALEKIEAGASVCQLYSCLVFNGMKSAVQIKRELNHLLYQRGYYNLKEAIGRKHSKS
The nature of assay [5]: P. aeruginosa biofilm formation inhibitors, primary screen, strain PAO1, LB-PBS medium, absorbance 600 nm (AID 1176). Conditions: P. aeruginosa PAO1 growth/biofilm, A600, 12 h; higher = more signal.
Assay [6] in a line: S. cerevisiae RM11-1a growth modifiers, primary screen, strain RM11-1a, OD600, basal, 24 h (AID 1177).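 Further: cultures grown under basal conditions with no added stressor.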 The conditions noted are these: OD600, 24 h, higher = more signal, called active from +8 up or from −8 down.
Assay [7] in a line: E. coli acrAB mutant growth effects, primary screen, E. coli filamentation inducers, strain DRC39, OD650, 24 h (AID 1178).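 Further: growth measured as culture turbidity by optical density at 650 nm.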 The conditions noted are these: higher = more signal, called active from +8 up or from −8 down.
A short description of assay [8]: E. coli acrAB mutant growth effects, primary screen, E. coli filamentation inducers, strain DRC39, OD650, 48 h (AID 1179).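 Further: screen aims at cell division blockers that make cells filament.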 Conditions: E. coli DRC39 delta-acrAB growth, higher = more signal, called active from +8 up or from −8 down.
Assay [9] is described as follows: RPMI8226 myeloma cell viability, profiling panel, resazurin fluorescence, basal, 24 h, PK04 Diversity Set (AID 1180).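 Further: RPMI8826 multiple myeloma cell line at 5000 cells per well.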 The conditions noted are these: higher = more signal.
Assay [10] concerns the target E3 ubiquitin-protein ligase XIAP (Homo sapiens) (UniProt P98170). As to the kind of experiment: XIAP binders, primary screen, biophysical, small-molecule microarray, fluorescence 635 nm (AID 1181).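 Further: score merges 667 nm emission and signal to noise over triplicate slides.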 The conditions noted are these: small-molecule microarray binding, higher = more signal.
Assay [11] has as its system XIP peptide (Xip251-270) binding. In words: small-molecule binders of XIP peptide, primary screen, biochemical, small-molecule microarray, fluorescence 635/667 nm, 0.1 µg/mL protein (AID 1182). The conditions noted are these: fluorescent protein binding, 635 nm, higher = more signal, called active from +8 up or from −8 down.
The test system of the next assay is XIP peptide (Xip251-270). In words: small-molecule binders of XIP peptide, primary screen, biochemical, small-molecule microarray, fluorescence 635/667 nm, 0.5 µg/mL protein (AID 1183). The conditions noted are these: small-molecule microarray binding, fluorescence 635 nm; higher = more signal.
A short description of assay [12]: Plasmodium falciparum growth inhibition, primary screen, strain 3D7, DAPI fluorescence, 100 nL (AID 1184).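 Further: parasites grown inside human red blood cells in medium with human serum.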 Conditions: P. falciparum 3D7 growth, 3 d, higher = more signal.
Assay [13] addresses Homeobox protein Hox-A13 (Mus musculus) (UniProt Q62424). In words: inhibitors of HoxA13-DNA binding, primary screen, biochemical, fluorescence polarization, labeled oligonucleotide (AID 1185). Conditions: 15 min, higher = more signal, called active from +8 up or from −8 down. A general note: Fluorescence polarisation rises when a labelled molecule tumbles more slowly, as on binding a larger partner.

The nature of assay [14]: inhibitors of hydroxyurea-induced Chk1 phosphorylation, primary screen, imaging, HeLa, phospho-Chk1 antibody, percent positive cells (AID 1186). The conditions noted are these: hydroxyurea-induced phospho-Chk1 immunofluorescence imaging, higher = more signal.
Assay [15] is described as follows: inhibitors of hydroxyurea-induced Chk1 phosphorylation, primary screen, imaging, HeLa, phospho-Chk1 nuclear intensity (AID 1187). Conditions: hydroxyurea-induced phospho-Chk1 immunofluorescence imaging, higher = more signal.

Homeobox protein Hox-A13 (Mus musculus), sequence (Q62424 whole entry, looked up): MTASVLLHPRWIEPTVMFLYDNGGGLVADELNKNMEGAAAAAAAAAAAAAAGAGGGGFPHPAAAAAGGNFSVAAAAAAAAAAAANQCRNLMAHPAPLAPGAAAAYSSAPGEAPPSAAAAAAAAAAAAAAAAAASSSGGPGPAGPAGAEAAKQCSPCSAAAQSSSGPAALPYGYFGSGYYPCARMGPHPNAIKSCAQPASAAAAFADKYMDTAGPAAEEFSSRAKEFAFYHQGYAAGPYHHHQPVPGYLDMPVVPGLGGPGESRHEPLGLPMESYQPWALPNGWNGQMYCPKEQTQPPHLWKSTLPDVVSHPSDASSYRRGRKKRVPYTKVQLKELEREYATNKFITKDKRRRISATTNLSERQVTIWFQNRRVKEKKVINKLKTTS
E3 ubiquitin-protein ligase XIAP (Homo sapiens), sequence (P98170 whole entry, looked up): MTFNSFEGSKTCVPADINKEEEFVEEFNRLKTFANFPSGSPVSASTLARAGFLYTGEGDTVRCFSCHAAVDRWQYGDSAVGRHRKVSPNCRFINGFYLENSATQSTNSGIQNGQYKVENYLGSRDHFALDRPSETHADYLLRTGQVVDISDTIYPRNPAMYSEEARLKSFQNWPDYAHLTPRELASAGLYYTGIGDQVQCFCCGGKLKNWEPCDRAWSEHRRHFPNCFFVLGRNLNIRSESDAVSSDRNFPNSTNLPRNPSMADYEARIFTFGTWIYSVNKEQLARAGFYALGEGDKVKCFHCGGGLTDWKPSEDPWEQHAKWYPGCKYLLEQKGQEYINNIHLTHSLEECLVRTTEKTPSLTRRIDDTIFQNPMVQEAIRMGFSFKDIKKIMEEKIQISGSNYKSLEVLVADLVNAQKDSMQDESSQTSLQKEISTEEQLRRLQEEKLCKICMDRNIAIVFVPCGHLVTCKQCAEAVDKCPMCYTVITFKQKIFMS

On to `CCCNC(=O)[C@@]1(Sc2ccc(C)cc2)CC(=O)N(C2Cc3ccccc3C2)[C@@H]1c1ccc(CO)cc1I`, for which the z-score in [1] is -0.463; in [2] it was -2.31 (inactive); in assay [3], -1.67 (inactive); in assay [5] it was 0.518 (inactive); in assay [6], -0.564 (inactive); in assay [7], 0.599 (inactive). For the same compound, the z-score in assay [8] was -0.0019 (inactive); in assay [9] it was -1.55; in assay [12] it was 0.441; in assay [13], -2.68 (inactive); in assay [14] it was 0.34 (inactive); in assay [15], 0.78 (inactive). Also, the composite z-score in [4] is -0.141 (inactive); in assay [10], -0.0286; in assay [11], 0.0241 (inactive); in the assay on XIP peptide (Xip251-270), 0.733.

Take `C=C[C@H]1C(C(=O)OCC)=CC[C@@H](c2ccccc2)N1S(=O)(=O)c1ccc(C)cc1`: the z-score was 0.149 in assay [1]; 1.32 (inactive) in assay [2]; -0.172 (inactive) in assay [3]; 0.257 (inactive) in assay [5]; 1.39 (inactive) in [6]; -0.621 (inactive) in [7]. Besides, the z-score is -0.183 (inactive) in assay [8]; -0.667 in assay [9]; -1.89 in assay [12]; -2.34 (inactive) in assay [13]; -0.229 (inactive) in assay [14]; -0.732 (inactive) in [15]. Also, the composite z-score in assay [4] was 0.319 (inactive); in assay [10] it was 0.199; in [11], 0.413 (inactive); in the assay with XIP peptide (Xip251-270) it was 0.635.

Turning to `CCOC(=O)C[C@H]1[C@H](OC(=O)c2ccc(C(=O)c3ccccc3)cc2)[C@@H](NC(=O)c2ccc(-c3ccccc3)cc2)c2cc(OCCCO)ccc2N1C(=O)Cc1ccc(OC)cc1`, the z-score in assay [1] was 0.247; in [2], 0.401 (inactive); in assay [3], -0.176 (inactive); in assay [5], -0.358 (inactive); in [6] it was 0.225 (inactive); in assay [7] it was -0.224 (inactive). The z-score was 0.424 (inactive) in assay [8]; -0.0952 in [9]; -0.75 in assay [12]; -1.41 (inactive) in [13]; 0.0183 (inactive) in assay [14]; 0.25 (inactive) in assay [15]. Besides, the composite z-score in assay [4] is 0.25 (inactive); in [10] it was -0.0994; in assay [11], -0.555 (inactive); with XIP peptide (Xip251-270) it was -0.187.

With `C=CC[C@@]1(C(=O)NCCCOC)N=C(c2ccc(OCCCO)cc2)O[C@@H]1c1ccccc1`, the z-score in [1] is -0.843; in assay [2] it was -1.85 (inactive); in [3], -0.203 (inactive); in assay [5] it was -0.375 (inactive); in assay [6], -1.27 (inactive); in [7] it was -0.12 (inactive). Besides, the z-score is 1.13 (inactive) in [8]; -0.1 in assay [9]; -1.95 in [12]; -4.75 (inactive) in [13]; -0.339 (inactive) in assay [14]; -0.343 (inactive) in [15]. Further, the composite z-score was -1.65 (inactive) in assay [4], 0.065 in assay [10], 1.42 (inactive) in assay [11] and 0.805 in the assay on XIP peptide (Xip251-270).

For `C=CC[C@@]1(C(=O)NCCCOC)N=C(c2ccc(OCCCO)cc2)O[C@@H]1c1ccccc1N=[N+]=[N-]`, the z-score in assay [1] is 1.06; in [2], -0.537 (inactive); in assay [3], -0.394 (inactive); in assay [5], -0.814 (inactive); in [6], 0.464 (inactive); in [7], 0.868 (inactive). In addition, the z-score in [8] is 1.43 (inactive); in assay [9], -0.137; in assay [12] it was -2.29; in assay [13], -6.15 (inactive); in [14], -0.679 (inactive); in assay [15], -0.6 (inactive). Moreover, the composite z-score was 1.05 (inactive) in [4], 0.598 in assay [10], 0.05 (inactive) in [11] and 0.516 in the assay with XIP peptide (Xip251-270).

As for `CC(c1ccccc1)C(O)C1C=CC2C(=O)N(C)C(=O)C2N1Nc1ccccc1` (centres undefined), the z-score in assay [1] is -0.705; in [2] it was -0.0181 (inactive); in assay [3], -1.27 (inactive); in assay [5], 0.944 (inactive); in assay [6], -0.0455 (inactive); in [7], -1.12 (inactive). Moreover, the z-score in assay [8] was -0.374 (inactive); in assay [9], -1.1; in [12], 0.139; in [13], -3.9 (inactive); in assay [14] it was 0.378 (inactive); in assay [15] it was -0.484 (inactive). For the same compound, the composite z-score in assay [4] is -0.475 (inactive); in [10], -0.0654; in assay [11], 0.255 (inactive); in the assay on XIP peptide (Xip251-270) it was 0.726.

On to `CC(C)N1C(=O)C[C@@](C(=O)NC2CC2)(c2ccc([N+](=O)[O-])cc2)[C@H]1c1ccc(CO)cc1`, for which the z-score in assay [1] was -0.557; in assay [2] it was -0.693 (inactive); in assay [3], 0.616 (inactive); in [5], 1.6 (inactive); in assay [6], -0.437 (inactive); in assay [7], 0.209 (inactive). Also, the z-score is 0.167 (inactive) in assay [8]; 0.499 in assay [9]; -1.15 in [12]; -1.81 (inactive) in assay [13]; 0.254 (inactive) in assay [14]; 0.529 (inactive) in assay [15]. Further, the composite z-score was -0.236 (inactive) in assay [4], 0.236 in [10], 0.65 (inactive) in [11] and 0.396 with XIP peptide (Xip251-270).

As to `[N-]=[N+]=Nc1ccccc1C[C@@]1(C(=O)N2CCOCC2)N=C(c2ccc(OCCCO)cc2)O[C@@H]1c1ccccc1`, the z-score is -0.339 in [1]; -1.76 (inactive) in assay [2]; -0.967 (inactive) in [3]; 0.413 (inactive) in [5]; -0.0584 (inactive) in assay [6]; 0.37 (inactive) in [7]. The z-score in [8] is -0.0378 (inactive); in assay [9], -0.0984; in assay [12] it was -2.32; in assay [13], -5.84 (inactive); in assay [14], -1.05 (inactive); in assay [15], -1.34 (inactive). The composite z-score in assay [4] is -0.132 (inactive); in assay [10], -0.09; in assay [11], 0.111 (inactive); in the assay with XIP peptide (Xip251-270) it was 0.765.

`CCCCCN1CC=CC23O[C@@H]4C=CCCOC(=O)C4[C@H]2C(=O)N(CCCCCCO)[C@@H]3C1=O` (some centres undefined): the z-score in assay [1] is 0.678; in [2] it was 0.605 (inactive); in assay [3] it was 0.0267 (inactive); in assay [5] it was 0.55 (inactive); in assay [6] it was 0.543 (inactive); in [7], 0.649 (inactive). The z-score is 0.567 (inactive) in assay [8]; 0.424 in [9]; -0.103 in [12]; -4.59 (inactive) in assay [13]; -0.0991 (inactive) in assay [14]; 0.155 (inactive) in assay [15]. The composite z-score is 0.401 (inactive) in assay [4], 0.0702 in [10], 0.592 (inactive) in assay [11] and -0.199 in the assay with XIP peptide (Xip251-270).

Source of the values: PubChem BioAssay.
